Where “and” joins values, the source holds several entries; their conditions need not be identical. Identical values can stand only once. The campaign covered roughly 16,000 compounds. About 2,600 (16%) were called active. About 20% were inconclusive and are not listed. The call rests on the fitted dose curve; in most records, active means well fitted curve in the direction sought with a large enough effect; inconclusive means small, poorly fitted or top-dose-only effect, or effect the other way; inactive means no such curve, though single readings can be large or run the other way. A selection follows. A structure can be active in one record and inactive in another.
molecular target: Cytochrome P450 2D6 (Homo sapiens) (UniProt P10635); assay: Cytochrome panel assay with activity outcomes; conditions: recombinant CYP, pro-luciferin dealkylation, luminescence, p450-cyp2d6; series mostly up to 57.1 µM; activity, negative = inhibition: at the top concentration
Sequence (P10635 whole entry, looked up): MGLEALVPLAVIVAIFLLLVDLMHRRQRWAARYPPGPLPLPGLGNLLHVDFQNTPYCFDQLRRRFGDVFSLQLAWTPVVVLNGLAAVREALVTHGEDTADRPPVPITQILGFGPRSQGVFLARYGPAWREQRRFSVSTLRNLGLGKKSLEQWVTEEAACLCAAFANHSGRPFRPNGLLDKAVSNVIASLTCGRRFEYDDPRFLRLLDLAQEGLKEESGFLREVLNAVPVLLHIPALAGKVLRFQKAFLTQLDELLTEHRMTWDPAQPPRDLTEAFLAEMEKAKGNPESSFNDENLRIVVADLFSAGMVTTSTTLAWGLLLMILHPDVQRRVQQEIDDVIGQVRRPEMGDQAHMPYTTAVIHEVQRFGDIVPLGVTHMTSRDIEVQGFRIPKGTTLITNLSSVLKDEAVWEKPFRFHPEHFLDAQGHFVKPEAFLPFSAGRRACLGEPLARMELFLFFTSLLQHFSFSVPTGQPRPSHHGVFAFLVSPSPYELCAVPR
On the % scale 0 is the no-effect control and ±100 the full control effect.

AC50, active:
COc1ccc(CCn2c(=N)c(C(=O)NCc3ccco3)cc3c(=O)n4ccccc4nc32)cc1 1.12 µM, COc1ccccc1CN1CCCC2(CCN(S(C)(=O)=O)CC2)C1 0.0631 µM, COc1ccc(/C=N/NC(=O)c2ccccc2)cc1CN1CCN(c2ccc(F)cc2)CC1 25.1 µM, C/C(=N\N1CCN(C2c3ccccc3-c3ccccc32)CC1)c1cccnc1 2 µM, COC(=O)N1CCC2(CC1)CN(C(c1ccccc1)c1ccccc1)C2 0.794 µM, Fc1ccc(C(OCCCc2cnc[nH]2)c2ccc(F)cc2)cc1 0.631 µM, CCCCNC(=O)C1CCN(Cc2ccccn2)CC1 8.91 µM, O=C(c1cnccn1)N1CCC2(CC1)CN(Cc1cc(C(F)(F)F)cc(C(F)(F)F)c1)C2 0.398 µM, C=CCN1CCc2cc(O)c(O)cc2[C@H](c2ccccc2)C1 0.398 µM, CCCn1c(/C=C/c2ccccc2)nc2ccccc21 8.91 µM, COc1ccc2[nH]cc(CCNc3ncncc3-c3ccccc3Cl)c2c1 0.631 µM, CCn1ccnc1C[C@@H]1COc2ccccc2O1 1.58 µM, CC[C@@]12CCCN3CCc4c(n(c5ccccc45)C(=O)C1)[C@H]32 20 nM and 251 nM, COC(=O)[C@@H]1CC[C@H](C)[C@@H](c2ccc(C)cc2)N1C(=O)c1ccc(/C=N\OC[C@@H](C)[C@H](OCc2ccccc2)C(C)C)cc1 3.98 µM, C[C@@H](C(=O)Nc1ccc2ccccc2c1)[C@H]1C[C@]1(C)[C@H](NS(=O)(=O)c1ccc2ccccc2c1)c1ccccc1 3.16 µM, COc1cccc(CNCCNC(=O)c2nonc2N)c1 3.16 µM, O=C(NCCNc1ccc([N+](=O)[O-])cc1)c1ccccc1Br 11.2 µM, CN(C/C=C\c1ccccc1)Cc1cccc2ccccc12 0.251 µM, O=C(CCN1CCc2ccccc2C1)Nc1ccc(F)cc1 2.24 µM

AC50, inactive and 200 nM (active):
CCN1CCC[C@H]1CNC(=O)c1c(OC)ccc(Br)c1OC

AC50, 1.26 µM (active) and inactive:
CNCC[C@H](Oc1ccccc1OC)c1ccccc1

activity, negative = inhibition, inactive:
CS(=O)(=O)N1CCC[C@@]2(CCN(c3ccccn3)C2)C1 -4.03%, CCOC(=O)C1CCCN(C(=O)c2cc3nc(-c4ccc5c(c4)OCO5)cc(C(F)(F)F)n3n2)C1 (configuration not stated) -22.8%, CC1CSc2nc3sc4c(c3c(=O)n21)CCCC4 (configuration not stated) -12.8%, O=C(Nc1ccccc1)[C@@]12C[C@@H]1/C(=N/O)c1ccccc1O2 -2.77%, Cc1noc(C)c1-c1cncnc1Nc1ccccc1 -7.49%, CCN(CC)C(=O)CSc1nnc(C2CCCCC2)o1 -5.44%, CN(CC(=O)O/N=C(\N)c1ccccn1)S(=O)(=O)c1ccccc1 0.421%, C/C(=N\Nc1nnc(-c2ccccc2)c(-c2ccccc2)n1)c1cccc([N+](=O)[O-])c1 -29.2%, COc1ncc2nc(C)c(=O)n(-c3ccccc3)c2n1 -4.68%, C/C(Cl)=C/CSc1nnc2n(N)c(=O)c3ccccc3n12 -14.6%, O=C(NCCCN1CCN(c2ccccc2F)CC1)C1CCC(=O)N1C1CCCCC1 (configuration not stated) -17.4%, CCC(C)NC(=O)NC(=O)N(C1CCCCC1)S(C)(=O)=O (configuration not stated) 3.21%, CCCOc1ccccc1C1CC(=O)NC(C)=C1C(=O)OCC(C)C (configuration not stated) 34.2%, O=C(O)c1ccccc1-c1ccc(/C=c2\sc3nc4cc(Br)cnc4n3c2=O)o1 -8.16%, CCNc1ncc2nc(C)c(=O)n(Cc3ccc(F)cc3)c2n1 -4.78%, COc1cccc(C(C#N)N2N=C(C)CC2(C)C)c1O (configuration not stated) -3.53%, Cn1c(=O)c(CCc2ccccc2)nc2cnc(Nc3ccccc3)nc21 -1.73%, O=C(COc1ccc(Cl)cc1)N(Cc1ccccc1)c1ccccn1 5.58%, O=C(NNC(=S)NC(=O)c1cccnc1)c1ccccc1 -3.01%, Cn1cccc1C(=O)N1CCC2(CC1)CCN(c1ccccn1)CC2 -9.95%, Cn1c(=O)c(-c2ccccc2)nc2cnc(N3CCOCC3)nc21 -3.69%, O=C(N/N=C(\c1ccccc1)c1cccnc1)C(O)(c1ccccc1)c1ccccc1 -25.7%, Cc1ccccc1Cn1nc(C)c(NC(=O)c2sc3ccccc3c2Cl)c1C -32.5%, CCOC(=O)c1oc2ccccc2c1NC(=O)c1ccc(S(=O)(=O)N(C)C)cc1 15%, c1cncc(-c2cc(-c3cc(-c4cccnc4)n[nH]3)[nH]n2)c1 -12.7% [at 11.4 µM], Cc1ccc2cc(C)c3nnc(SCC(=O)NCc4ccco4)n3c2c1 -6.47%, COc1cccc(=O)c2c(C)n(-c3cc(C)cc(C)c3)c(C)c12 11.5%, CCOc1ccc(-c2cc(CCCC(=O)Nc3cc(OC)ccc3OC)no2)cc1 -13.6%, Cc1ccc(C(=O)CSc2nc(C)cc(=O)[nH]2)cc1 -1.53%, O=c1cnc2cnc(Oc3cccc(Cl)c3)nc2n1C1CC1 -8.64%, Cc1ccc(-c2noc(-c3cc4ccccc4oc3=O)n2)cc1 -11.3%, COc1cccc(Nc2ncc3nc(-c4ccccc4)c(=O)n(Cc4cccs4)c3n2)c1 11.2%, Cn1c(=O)n(-c2ccc(Cl)cc2)c(=O)c2c3c(sc21)COC(C)(C)C3 7.91%, CN1CCN(c2ncc3nc(-c4cccs4)c(=O)n(-c4ccccc4)c3n2)CC1 0.142%, NC(=NCCC[C@H](N)C(=O)O)NO 5.27%, CCCCCSc1nnc(C)c(=O)[nH]1 9.5%, COC(=O)c1nn(-c2ccccc2)c(-c2ccccc2)c1C(=O)c1ccccc1 18.4%, c1cncc(-c2cncnc2NC2CCNCC2)c1 -6.86%, COCC1C2CC[C@H]3C(OCc4ccc(F)cc4C(F)(F)F)OC[C@]4(C)[C@H]3C2=C(CN4C(=O)OC(C)(C)C)[C@H](C)C1COC (some centres not stated) -9.86%, O=C(Nc1ccccc1)c1ccccc1CC[N+](=O)[O-] 7.91%, Cc1ccc(-c2nn3c(C)nnc3c3ccccc23)cc1S(=O)(=O)NCCN1CCOCC1 -18%, COc1ccccc1NC(=O)CCc1c(C)[nH]c(=O)c(C#N)c1C -20.1%, CC(C)=CCc1c2c(c3occ(-c4ccc(O)c(O)c4)c(=O)c3c1O)C=CC(C)(C)O2 -0.0819% [at 11.4 µM], CN(C)Cc1ccc(C(C)(C)C)cc1-c1cc(C(C)(C)C)ccc1CN(C)C -2% [at 11.4 µM], CC(Oc1ccc(Cl)cc1)C(=O)/C=C/N(C)C (configuration not stated) 5.98%, CCC(=O)N(Cc1ccco1)c1nc(-c2ccccc2)cs1 -25%, COc1ccccc1CN1C(=O)c2ccncc2C1=O -1.12%, COCCn1c(=O)c(-c2ccc(Cl)cc2)nc2cnc(Nc3ccccc3)nc21 -2.28%, Cn1cc(-c2nc3cnc(N4CCOCC4)nc3n(C3CC3)c2=O)c2ccccc21 0.0209%, COc1ccc(NC(=O)c2cc(C(C)C)on2)cc1OC -22.8%, O=C(O)CC(O)C(=O)O (configuration not stated) -29%, CCc1cc2c(NCCO)ncnc2s1 -3.72%, FC(F)(F)c1cnc(N2CCC(=NOCc3ccc(Cl)cc3)CC2)c(Cl)c1 -2.76%, NCCCCCCNS(=O)(=O)c1cccc2ccccc12 3.26%, Cn1c(=O)c2[nH]c(CCCCC(=O)O)nc2n(C)c1=O -13.7% [at 11.4 µM], O=C(NC1CCCC1)C1CC(c2ccc(F)cc2)=NO1 (configuration not stated) 10.7%, Cc1cc(C)n(CC(O)COc2ccccc2)n1 (configuration not stated) -20.6%, Cc1ccc(-c2cc(C(=O)NCc3ccco3)c3ccccc3n2)s1 -16.4%, O=C(O)c1cccc(SSc2cccc(C(=O)O)c2)c1 -12% [at 11.4 µM], COc1cc(/C=N\NC(=O)C2C(=O)NCC2c2ccccc2)cc(OC)c1O (configuration not stated) 0.0367%, Cn1c(=O)c2c(nc(N3CCN(c4ccccn4)CC3)n2Cc2ccc(Cl)cc2Cl)n(C)c1=O -15.4%, COc1ccccc1NC(=O)N1CCC(c2nnc(SCC(N)=O)n2C)CC1 7.79%, CCOC(=O)Nc1ccc2c(c1)N(C(=O)CCN1CCN(C)CC1)c1ccccc1S2 -21.6%, Oc1cc(O)c2c(c1)O[C@@H](c1ccc(O)c(O)c1)[C@H](O[C@@]1(c3cc(O)c(O)c(O)c3)Oc3cc(O)cc(O)c3[C@H](O)[C@@H]1O)C2 -0.664% [at 11.4 µM], O=C(CCC(=O)Nc1ccccc1)NNC(=O)c1cccs1 11.3%, COc1n[nH]c2nncnc12 4.07%, CCOC(=O)N1N=C(c2ccccc2)CC1(O)C(F)(F)F (configuration not stated) 3.62%, C[n+]1ccc(/C=C/c2ccc(Br)cc2)cc1 -25.3%, CCOC(=O)Cn1c(-c2ccccc2)nc2ccccc2c1=O -14.6%, CO[C@H]1COC(=O)C/C=C\[C@H](C)[C@@H](OC)COC(=O)[C@H](Cc2ccccc2)NC(=O)C/C=C\[C@@H]1C -13.7% [at 11.4 µM], COc1cccc(Nc2ncc3ncc(=O)n(C)c3n2)c1 -4.79%, Cc1ccccc1NC1=C(C(=O)c2ccccc2)N(C)S(=O)(=O)c2ccccc21 -1.01%, CCC(C)NC(=O)c1c(C)cc(=O)oc1C (configuration not stated) 4.71%, CCCC[C@@H]1C[C@H]1C(NC(=O)c1cccs1)c1ccccc1C(F)(F)F (some centres not stated) 2.19%, Cc1ccc(C)c(Cn2c(C(=O)OC(C)C)cc3c2ccn3C)c1 -10.6%, COc1cccc(Nc2ncc3ncc(=O)n(C4CC4)c3n2)c1 -7.19%, COc1ccccc1NC(=S)NC(=O)c1ccc(-c2ccc(Cl)cc2)o1 10.4%, Cc1cc2c(c(=O)o1)[C@@H](O)[C@H]1O[C@@H]1C2=O 3.46% [at 11.4 µM], CCNc1ncc2nc(-c3ccc(OC)cc3)c(=O)n(Cc3cccs3)c2n1 -0.478%, CCCn1nc2cc(C(=O)NCc3ccc4c(c3)OCO4)ccc2c1OCC -40.6%, CCOc1ccc(CCNC(=O)CCCN2C(=O)c3ccccc3C2=O)cc1OCC -8.45%
